Assay results: PubChem BioAssay AID651821 (The Scripps Research Institute Molecular Screening Center, 2012)
The campaign covered roughly 370,000 compounds. About 4,700 (1.3%) were called active. What follows is part of a selection rich in actives, with near analogues and random picks from the rest. A number with no mark means an inactive call.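 Rule for the calls: active = inhibition above the plate cutoff, the mean of all test compounds on that plate plus 3 SD (cut at about 35% in these data); inactive = the rest.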

Assay: small molecules binding CAG repeat RNA – biochemical, fluorescence, primary screen (AID 651821);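 note: 0% = DMSO alone and 100% = 100 µM mitoxantrone as full dye displacement; higher means more dye released from RNA so lower well fluorescence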
Details: r(CAG) RNA repeat, TO-PRO-1 dye displacement fluorescence; at 3 µM; stronger effect = higher value

Point of comparison: `COC(=O)c1cccc(Cn2ccc3ccc(-c4ccc5ccn(C(=O)c6ccccc6C)c5c4)cc32)c1`, inhibition 10.1%. Against it:
- O=S(=O)(c1ccccc1)N1CCC(c2nc3ccccc3o2)CC1 — lower, 0.56%
- COC(=O)[C@]12CCCCC=C1N(Cc1ccc(Cl)cc1Cl)C(=O)[C@H](CC(=O)NCc1cccc3ccccc13)C2 — higher, 12.9%
- O=C(NC1CCC1)c1ccc(C#Cc2cccc(F)c2)c[n+]1[O-] — lower, 1.31%
- C#CCNC(=O)C[C@H]1C[C@@]2(C(=O)OC)C(=C[C@H](C(C)C)O[C@@H]2C2CC2)N(Cc2ccco2)C1=O — lower, -0.82%
- COC1=C[C@H](C(=O)NCCNC(C)=O)[C@H](C)[C@@H](c2ccccc2)CC1=O — lower, 7.1%
- COC(=O)C1=C(C)N(Cc2cccc(C(F)(F)F)c2)C(=NCc2ccccc2)NC1c1ccc(Cl)cc1 (stereo not given) — lower, 6.45%
- N#CC1(NC(=O)COC(=O)Cc2n[nH]c(=O)c3ccccc23)CCCCC1 — lower, -1.83%
- COC(=O)C[C@@H]1CC[C@@H]2[C@@H](COc3ccc(NC(=O)Nc4ccc(F)c(F)c4)cc3C(=O)N2C)O1 — lower, 3.67%
- CCOC(=O)C[C@H]1c2ccc(C(F)(F)F)cc2S(=O)(=O)N1c1ccccc1 — lower, 4.3%
- CCOC(=O)[C@H]1Nc2ccc(Cl)cc2[C@@H]2[C@H]1C1CC(c3ccccc31)N2C(=O)OCc1ccccc1 (stereo not given in full) — lower, 8.62%
- CC1=CC=CC2=N/C(=N\S(=O)(=O)c3ccc(F)cc3F)c3ccccc3CN12 — lower, -1.16%
- CC(=O)c1cc(-c2ccc3ccccc3c2)c(=O)n2c1CCC2 — lower, 5.03%
- O=C(CSc1nc2sc3c(c2c(=O)n1-c1ccccc1)CCCC3)NN=Cc1ccc(OCc2ccccc2)cc1 — lower, 7.65%
- CC(C)Nc1nnc(SCC(=O)c2c[nH]c3ccccc23)s1 — lower, 3.39%
- CN(C(=O)CSc1nnc(Nc2ccccc2)s1)C1CCS(=O)(=O)C1 (stereo not given) — lower, 0.39%
- O=C1c2ccccc2NC(c2ccccc2O)N1NS(=O)(=O)c1ccccc1 (stereo not given) — lower, 2.81%
- O=S(=O)(NC(=S)Nc1ccccc1)c1ccc(F)cc1 — lower, 1.19%
- CC(=O)N1C(=O)/C(=C2\SC(=S)N(NC(=O)c3ccc(O)cc3)C2=O)c2ccccc21 — higher, 14%
- C/C(CC(=O)N1CCN(C=O)CC1)=N\NC(=O)c1ccc(Br)cc1 — lower, 0.43%

In the case of `CCOC(=O)C1Nc2ccc(C(F)(F)F)cc2C2C=CCC12` (stereo not given), the inhibition was 60.5% (active).
For `N#Cc1ccccc1CN1C(=O)S/C(=C/c2cccn2-c2cccc(C(=O)O)c2)C1=O`, the inhibition was 58.4% (active).
With `CC(C)c1ccc(Nc2nnc(SCC(=O)c3nnc(-c4ccccc4)o3)s2)cc1` the inhibition was 50.7% (active).
For `O=C(O)c1ccc(/C=C2\SC(=S)N(NC(=O)c3ccc(Br)cc3)C2=O)cc1`, the inhibition was 34.9% (active).
With `O=C1/C(=C/c2ccc(F)cc2)SC(=S)N1NS(=O)(=O)c1ccccc1` the inhibition was 55.7% (active).
